# Assay results from the supplement of paper PMC8728848.
# Shown is part of a subset that was picked to be rich in the strongest signals.
# B1: Epa2 (Candida glabrata) (protein)
# chain: MGSSHHHHHHSSGLVPRGSHMASSKDPTSFPMGCSPQVLKTQPGLAVKLYSYGHPVPGCAYNTYQYPDFPRSGYKKERKLADITGVNGRIDIDLKPNDPCRVLSGNLPSNYNYQNTLTYTNFTMILYGYFQPKVTGYHTFNLEADDLLFMNLGAGNAFDCCRAESTLDNFGNYQSYSIWGTDKATADLTVFLVSGIYYPIRLFYVNRDNNAVLDFSFSTEFNKEIIHDFTSYFFSASDEEQCPGNI
# What was measured:
# Experiment in all cases: glycan array binding signal (z-score within array); higher = stronger binding
# Conditions in all cases: glycan notation: IUPAC condensed, linker removed
# [1] = molecular target: Fuc(a1-2)Gal(b1-3)[Fuc(a1-4)]GlcNAc
# Outline: (§1)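 Columns mapping to the same glycan were averaged after glycan names were converted to IUPAC-condensed notation. The data come from 3228 arrays in the Consortium for Functional Glycomics database, limited to those with an available protein sequence. Binding is reported as a within-array Z-score averaged across arrays of one protein sequence and across linkers.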
# [2] = molecular target: Fuc(a1-2)Gal(b1-3)[Fuc(a1-4)]GlcNAc(b1-3)[Fuc(a1-3)[Gal(b1-4)]GlcNAc(b1-6)]Gal(b1-4)Glc
# Outline: as §1
# [3] = molecular target: Fuc(a1-2)Gal(b1-4)Fuc(a1-3)]GlcNAc(b1-2)Man(a1-3)[Fuc(a1-2)Gal(b1-4)[Fuc(a1-3)]GlcNAc(b1-2)Man(a1-6)]Man(b1-4)GlcNAc(b1-4)GlcNAc
# Outline: as §1
# Fuc(a1-2)Gal(b1-4)GlcNAc = molecular target: Fuc(a1-2)Gal(b1-4)GlcNAc
# Outline: as §1
# [4] = molecular target: Fuc(a1-2)Gal(b1-4)GlcNAc(b1-6)GalNAc
# Outline: as §1
# [5] = molecular target: Fuc(a1-2)Gal(b1-4)[Fuc(a1-3)]GlcNAc(b1-3)GalNAc
# Outline: as §1
# [6] = molecular target: Fuc(a1-2)Gal6S(b1-3)GlcNAc6S
# Outline: as §1
# [7] = molecular target: Fuc(a1-2)[Gal(a1-3)]Gal(b1-3)GlcNAc
# Outline: as §1
# [8] = molecular target: Fuc(a1-2)[Gal(a1-3)]Gal(b1-4)[Fuc(a1-3)]Glc
# Outline: as §1
# [9] = molecular target: Fuc(a1-2)[GalNAc(a1-3)]Gal(b1-3)GalNAc(b1-3)Gal(a1-4)Gal(b1-4)Glc
# Outline: as §1
# [10] = molecular target: Fuc(a1-2)[GalNAc(a1-3)]Gal(b1-4)GlcNAc(b1-2)Man(a1-3)[Fuc(a1-2)[GalNAc(a1-3)]Gal(b1-4)GlcNAc(b1-2)Man(a1-6)]Man(b1-4)GlcNAc(b1-4)[Fuc(a1-6)]GlcNAc
# Outline: as §1
# [11] = molecular target: Fuc(a1-2)[GalNAc(a1-3)]Gal(b1-4)GlcNAc(b1-3)Gal(b1-4)GlcNAc
# Outline: as §1
# [12] = molecular target: Fuc(a1-2)[GalNAc(a1-3)]Gal(b1-4)[Fuc(a1-3)]GlcNAc(b1-3)GalNAc
# Outline: as §1
# [13] = molecular target: Fuc(a1-3)[Gal(b1-4)]GlcNAc(b1-2)Man
# Outline: as §1
# [14] = molecular target: Fuc(a1-3)[Gal(b1-4)]GlcNAc(b1-3)GalNAc
# Outline: as §1
# [15] = molecular target: Fuc(a1-3)[Gal(b1-4)]GlcNAc(b1-6)GalNAc
# Outline: as §1
# [16] = molecular target: Gal(a1-3)Gal(b1-3)[Fuc(a1-4)]GlcNAc(b1-2)Man(a1-3)[Gal(a1-3)Gal(b1-3)[Fuc(a1-4)]GlcNAc(b1-2)Man(a1-6)]Man(b1-4)GlcNAc(b1-4)GlcNAc
# Outline: as §1
# Gal(a1-4)GlcNAc = molecular target: Gal(a1-4)GlcNAc
# Outline: as §1
# [17] = molecular target: Gal(b1-3)[Neu5Ac(a2-6)]GlcNAc(b1-4)Gal(b1-4)Glc
# Outline: as §1
# Gal(b1-4)Glc6S = molecular target: Gal(b1-4)Glc6S
# Outline: as §1
# [18] = molecular target: Gal(b1-4)GlcNAc(b1-3)Gal(b1-3)GalNAc
# Outline: as §1
# [19] = molecular target: Gal(b1-4)GlcNAc(b1-3)Gal(b1-3)GlcNAc
# Outline: as §1
# [20] = molecular target: Gal(b1-4)GlcNAc(b1-3)Gal(b1-4)GlcNAc
# Outline: as §1
# [21] = molecular target: Gal(b1-4)GlcNAc(b1-3)GalNAc
# Outline: as §1
# [22] = molecular target: Gal(b1-4)GlcNAc(b1-3)[Fuc(a1-3)GlcNAc(b1-6)]Gal(b1-4)Glc
# Outline: as §1
# [23] = molecular target: Gal(b1-4)GlcNAc(b1-3)[GlcNAc(b1-6)]Gal(b1-4)GlcNAc
# Outline: as §1
# Gal3S(b1-3)GlcNAc = molecular target: Gal3S(b1-3)GlcNAc
# Outline: as §1
# [24] = molecular target: Gal3S(b1-3)[Fuc(a1-4)]GlcNAc
# Outline: as §1
# Gal3S6S(b1-4)GlcNAc6S = molecular target: Gal3S6S(b1-4)GlcNAc6S
# Outline: as §1
# Gal4S(b1-4)GlcNAc = molecular target: Gal4S(b1-4)GlcNAc
# Outline: as §1
binder,measurement,setting,value
B1,glycan array binding signal (z-score),[1],0.672
same,glycan array binding signal (z-score),[2],0.365
same,glycan array binding signal (z-score),[3],0.533
same,glycan array binding signal (z-score),Fuc(a1-2)Gal(b1-4)GlcNAc,-0.046
same,glycan array binding signal (z-score),[4],2.02
same,glycan array binding signal (z-score),[5],4.06
same,glycan array binding signal (z-score),[6],1.81
same,glycan array binding signal (z-score),[7],-0.553
same,glycan array binding signal (z-score),[8],-0.56
same,glycan array binding signal (z-score),[9],-0.252
same,glycan array binding signal (z-score),[10],-0.26
same,glycan array binding signal (z-score),[11],-0.172
same,glycan array binding signal (z-score),[12],4.26
same,glycan array binding signal (z-score),[13],-1.15
same,glycan array binding signal (z-score),[14],0.659
same,glycan array binding signal (z-score),[15],2.23
same,glycan array binding signal (z-score),[16],-0.479
same,glycan array binding signal (z-score),Gal(a1-4)GlcNAc,2.5
same,glycan array binding signal (z-score),[17],0.015
same,glycan array binding signal (z-score),Gal(b1-4)Glc6S,-0.198
same,glycan array binding signal (z-score),[18],0.503
same,glycan array binding signal (z-score),[19],-0.725
same,glycan array binding signal (z-score),[20],-0.158
same,glycan array binding signal (z-score),[21],-0.071
same,glycan array binding signal (z-score),[22],0.111
same,glycan array binding signal (z-score),[23],-1.09
same,glycan array binding signal (z-score),Gal3S(b1-3)GlcNAc,-0.16
same,glycan array binding signal (z-score),[24],0.641
same,glycan array binding signal (z-score),Gal3S6S(b1-4)GlcNAc6S,2.14
same,glycan array binding signal (z-score),Gal4S(b1-4)GlcNAc,-0.316
